Values joined by “and” are separate entries in the source; they are usually repeats but may differ in a detail not shown here. Identical values can stand only once. Inconclusive results are not listed. A structure can be active in one record and inactive in another. Active and inactive are the calls of the source. Rule for the calls, unless noted: active = hit-call score of the fitted dose curve at least 0.9, where 1 is the maximum; inconclusive = response in the unintended direction; inactive = score below 0.9.
Assays:
[1] = CCTE_Shafer_MEA_acute_burst_percentage_mean: CCTE's Neural Acute Assay for Percentage of Spikes in a Burst, Shafer Lab (AID 2284017; active = hit-call score of the fitted dose curve at least 0.9, where 1 is the maximum; inactive = score below 0.9;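 for AC50: curve fitted for loss of signal so potency reflects decreased burst percentage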)
In short: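 Primary rat cortical neurons on 48-well MEA plates, treated on DIV 13 or 15 at 0.03-40 uM. Spikes detected at 8x rms noise at 37C; percent change from 40-min baseline to 40-min post-dose recording, fitted versus DMSO.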

[2] = CCTE_Shafer_MEA_acute_burst_percentage_std: CCTE's Neural Acute Assay for Standard Deviation of Burst Percentage, Shafer Lab (AID 2284018; active = hit-call score of the fitted dose curve at least 0.9, where 1 is the maximum; inactive = score below 0.9;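 note: fitted in the negative direction so actives lower burst percentage SD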)
In short: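 Primary rat cortical neurons on 16-electrode MEA wells were recorded 40 min at baseline (DIV 13 or 15), then 40 min after compound (0.03-40 uM), at 37 C. Well value is SD across electrodes of spikes-in-bursts/total spikes; endpoint is percent change, DMSO-referenced.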

[3] = CCTE_Shafer_MEA_acute_per_network_burst_electrodes_number_mean: CCTE's Neural Acute Assay for Mean Number of Electrodes in a Network Burst, Shafer Lab (AID 2284021; active = hit-call score of the fitted dose curve at least 0.9, where 1 is the maximum; inactive = score below 0.9;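 note: curves fitted for decreases only so hits reduce electrodes per burst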)
In short: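 Rat primary cortical neurons on 16-electrode MEA wells were recorded 40 min at baseline on DIV 13 or 15, then 40 min after compound (0.03-40 uM), at 37 C. Value is percent change per well, fitted in loss direction versus DMSO.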

[4] = CCTE_Shafer_MEA_acute_cross_correlation_HWHM: CCTE's Neural Acute Assay for Cross Correlation at Half Width at Half Maximum, Shafer Lab (AID 2284026; active = hit-call score of the fitted dose curve at least 0.9, where 1 is the maximum; inactive = score below 0.9;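 note: percent change per well from pre-dose baseline in spike cross-correlogram half width; hits are a decrease in cross-correlogram half width relative to DMSO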;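 for outcome: spontaneous network firing of rat primary cortical neurons on multiwell microelectrode arrays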)
In short: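 Primary rat cortical neurons on 16-electrode MEA wells; 40-min baseline on DIV 13 or 15, then 40-min recording with compound (0.03-40 uM) at 37 C. HWHM of spike cross-correlogram expressed as percent change from baseline per well, DMSO reference.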

[5] = CCTE_Shafer_MEA_acute_synchrony_index: CCTE's Neural Acute Assay for Synchrony, Shafer Lab (AID 2284027; active = hit-call score of the fitted dose curve at least 0.9, where 1 is the maximum; inactive = score below 0.9;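 note: network synchrony index of spontaneous spiking in primary rat cortical neurons on MEAs; fitted for loss of signal so actives lower synchrony relative to DMSO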)
In short: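 Acute exposure of rat primary cortical neurons (DIV 13 or 15) at 0.03-40 uM. Synchrony index, 40 min before vs after, as % change relative to DMSO control.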

[6] = CCTE_Shafer_MEA_acute_LDH: CCTE's Lactate Dehydrogenase Assay for Cytotoxicity in the Neural Acute Assay, Shafer Lab (AID 2284086);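 note: active means LDH release rises above DMSO vehicle level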
In short: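 Cytotoxicity readout: spectrophotometric LDH activity in supernatant of rat primary cortical neurons, post-plating day 13 or 15, sampled after 40 min compound exposure; signal gain relative to DMSO baseline.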

[7] = biological target: AR (gene 367) (UniProt P10275); experiment: ACEA_AR_antagonist_80hr: ACEA Biosciences xCELLigence Real-Time Cell Analysis on Androgen Receptor Antagonism for Proliferation (AID 2283787);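 note: 22Rv1 human prostate cancer cells with growth followed by electrical impedance; hits lower the impedance growth signal relative to DMSO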
Sequence of AR (gene 367) (P10275 whole entry, looked up): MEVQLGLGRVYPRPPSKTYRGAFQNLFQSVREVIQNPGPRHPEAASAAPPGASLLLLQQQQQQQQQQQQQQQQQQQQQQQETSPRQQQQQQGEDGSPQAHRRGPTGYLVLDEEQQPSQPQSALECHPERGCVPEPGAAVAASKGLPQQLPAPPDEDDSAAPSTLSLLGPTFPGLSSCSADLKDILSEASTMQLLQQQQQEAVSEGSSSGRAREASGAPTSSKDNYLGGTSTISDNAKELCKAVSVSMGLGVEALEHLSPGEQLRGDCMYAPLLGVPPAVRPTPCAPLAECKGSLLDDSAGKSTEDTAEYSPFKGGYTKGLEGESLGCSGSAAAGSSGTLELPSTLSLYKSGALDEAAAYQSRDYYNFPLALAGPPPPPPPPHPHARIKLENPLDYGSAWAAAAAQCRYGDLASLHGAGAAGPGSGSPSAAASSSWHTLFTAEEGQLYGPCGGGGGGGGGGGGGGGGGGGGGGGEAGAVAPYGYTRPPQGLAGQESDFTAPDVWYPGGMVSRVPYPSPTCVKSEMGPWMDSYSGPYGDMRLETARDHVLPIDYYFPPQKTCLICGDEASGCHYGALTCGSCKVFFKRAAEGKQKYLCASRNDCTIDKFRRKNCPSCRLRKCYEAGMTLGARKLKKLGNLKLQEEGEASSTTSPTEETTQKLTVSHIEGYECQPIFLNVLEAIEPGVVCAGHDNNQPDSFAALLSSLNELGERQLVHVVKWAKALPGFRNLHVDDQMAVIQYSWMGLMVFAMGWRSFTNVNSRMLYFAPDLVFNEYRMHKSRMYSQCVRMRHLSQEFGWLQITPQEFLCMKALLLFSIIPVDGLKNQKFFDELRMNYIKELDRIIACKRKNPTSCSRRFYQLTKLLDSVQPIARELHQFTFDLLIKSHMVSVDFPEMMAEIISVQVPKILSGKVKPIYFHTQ
In short: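 Using 22Rv1 cells held in assay medium, we dosed compounds (100 uM maximum final, 1:4 serial, eight points, 0.5% DMSO at top) and recorded cell-electrode impedance; the 80 hr timepoint was analyzed against DMSO.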

[8] = biological target: Nucleoli Translocation, AR (gene 367) (UniProt P10275); experiment: UPITT_HCI_U2OS_AR_TIF2_Nucleoli_Antagonist: University of Pittsburgh U2OS Androgen Receptor-Transcriptional Intermediary Factor 2 (AR-TIF2) Antagonism High Content Imaging Assay for Nucleoli Translocation (AID 2283997)
Sequence of Nucleoli Translocation, AR (gene 367) (P10275 whole entry, looked up, the tested form may be a part): as the sequence (P10275 whole entry, looked up) above
In short: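 An antagonist-mode imaging screen: engineered U2OS (AR-RFP, TIF2-GFP) exposed to 20 uM compound, 0.2% DMSO. Activity reflects nucleolar red fluorescence change relative to DHT baseline.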

[9] = biological target: Nucleoli Translocation, AR (gene 367) (UniProt P10275); experiment: UPITT_HCI_U2OS_AR_TIF2_Nucleoli_Agonist: University of Pittsburgh U2OS Androgen Receptor-Transcriptional Intermediary Factor 2 (AR-TIF2) Agonism High Content Imaging Assay for Nucleoli Translocation (AID 2283998)
In short: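 Cells express human AR fused to red fluorescent protein and TIF2 fused to GFP. Red fluorescence in the nucleolar region was quantified by high-content imaging and fitted as gain-of-signal against a DMSO baseline. Compounds were tested at 0.195 to 50 uM final (0.5% DMSO).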

[10] = biological target: Ratio of Nucleoli Translocation and Cytoplasm, AR (gene 367) (UniProt P10275); experiment: UPITT_HCI_U2OS_AR_TIF2_Nucleoli_Cytoplasm_Ratio_Agonist: University of Pittsburgh U2OS Androgen Receptor-Transcriptional Intermediary Factor 2 (AR-TIF2) Agonism High Content Imaging Assay for Ratio of Nucleoli Translocation and Cytoplasm (AID 2284000);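 note: hits raise the red nucleolar to cytoplasm ratio above vehicle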
Sequence of Ratio of Nucleoli Translocation and Cytoplasm, AR (gene 367) (P10275 whole entry, looked up): as above
In short: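 Primary screen at 20 uM final (0.2% DMSO), then triplicate confirmation and dose-response from 0.195 to 50 uM final (0.5% DMSO). Cells: U2OS with AR-RFP and TIF2-GFP. Endpoint is the nucleoli/cytoplasm red-fluorescence ratio, gain-of-signal vs DMSO.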

[11] = biological target: Estrogen receptor (Homo sapiens) (UniProt P03372); experiment: ATG_ERa_TRANS: Attagene TRANS-FACTORIAL HepG2 Assay for human Estrogen Receptor alpha (ERa) (AID 2282970); settings: HepG2 Attagene TRANS ERa GAL4 reporter, mRNA
Sequence of Estrogen receptor (Homo sapiens) (P03372 whole entry, looked up, the tested form may be a part): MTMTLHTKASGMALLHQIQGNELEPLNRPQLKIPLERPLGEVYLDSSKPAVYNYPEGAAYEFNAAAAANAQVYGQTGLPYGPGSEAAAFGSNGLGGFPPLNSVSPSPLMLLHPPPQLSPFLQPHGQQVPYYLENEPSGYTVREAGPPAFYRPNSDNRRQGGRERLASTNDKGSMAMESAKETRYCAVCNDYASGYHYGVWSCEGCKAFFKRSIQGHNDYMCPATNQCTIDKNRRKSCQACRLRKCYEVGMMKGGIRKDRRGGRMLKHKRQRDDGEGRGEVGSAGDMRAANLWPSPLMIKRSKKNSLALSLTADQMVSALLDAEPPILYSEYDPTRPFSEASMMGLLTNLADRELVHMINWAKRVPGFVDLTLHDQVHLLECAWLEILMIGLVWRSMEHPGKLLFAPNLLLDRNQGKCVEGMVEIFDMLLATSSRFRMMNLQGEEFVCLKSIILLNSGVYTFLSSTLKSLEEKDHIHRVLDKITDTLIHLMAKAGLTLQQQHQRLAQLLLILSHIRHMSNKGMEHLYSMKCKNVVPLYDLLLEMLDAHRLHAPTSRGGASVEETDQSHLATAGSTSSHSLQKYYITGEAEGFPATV
In short: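 One of 30 multiplexed endpoints from a HepG2 TRANS system, this one reports ERa-Gal4-driven reporter mRNA. Transcripts were quantified 24 hours post-dosing by fluorescent RT-PCR and capillary electrophoresis, with activity scored as induction over DMSO.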

[12] = CEETOX_H295R_11DCORT: CeeTox H295R High-throughput Steroidogenesis Assay for 11-Deoxycortisol (11DCORT) (AID 2283432; active = hit-call score of the fitted dose curve at least 0.9, where 1 is the maximum; inactive = score below 0.9;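 for AC50: human adrenal H295R cells prestimulated with 10 µM forskolin for 48 h; 11-deoxycortisol secreted into the medium measured by LC-MS/MS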); settings: actives raise or lower the signal
In short: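 H295R cells prestimulated 48 h with 10 uM forskolin, then exposed 48 h to chemical in 0.1% DMSO. 11-Deoxycortisol in medium quantified by HPLC-MS/MS after MTBE extraction; bidirectional fit versus DMSO. MTT viability read in same wells.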

[13] = CEETOX_H295R_CORTIC: CeeTox H295R High-throughput Steroidogenesis Assay for Corticosterone (CORTIC) (AID 2283437; active = hit-call score of the fitted dose curve at least 0.9, where 1 is the maximum; inactive = score below 0.9;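 note: corticosterone secreted into medium quantified by mass spectrometry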;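 for AC50: human H295R adrenal cells prestimulated with forskolin before chemical exposure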); settings: actives raise or lower the signal
In short: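 Steps: seed H295R, adhere overnight; 10 uM forskolin 48 h; replace with chemical (0.1% DMSO) 48 h; extract medium with MTBE; quantify corticosterone by HPLC-MS/MS; score bidirectionally vs DMSO.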

[14] = CEETOX_H295R_CORTISOL: CeeTox H295R High-throughput Steroidogenesis Assay for Cortisol (AID 2283438; active = hit-call score of the fitted dose curve at least 0.9, where 1 is the maximum; inactive = score below 0.9;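 note: cortisol secreted into medium quantified by LC-MS/MS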); settings: actives raise or lower the signal
In short: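 Steroidogenesis in H295R, per modified OECD 456: 48 h forskolin (10 uM), then 48 h exposure, 0.1% DMSO. Cortisol by extraction and tandem MS; viability by MTT (570/650 nm); cytotoxic chemicals diluted and re-tested.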

[15] = CEETOX_H295R_DOC: CeeTox H295R High-throughput Steroidogenesis Assay for DOC (AID 2283439; active = hit-call score of the fitted dose curve at least 0.9, where 1 is the maximum; inactive = score below 0.9); settings: actives raise or lower the signal
In short: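 H295R, fsk 10 uM ×48 h pre, cmpd ×48 h (0.1% DMSO). Media → MTBE extr. → LC-MS/MS, DOC. Bidirectional fit vs DMSO; MTT viability same wells, re-test diluted if <70%.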

[16] = biological target: human Peripheral-type Benzodiazepine Receptor (PBR), TSPO (gene 706) (UniProt P30536); experiment: NVS_MP_hPBR: NovaScreen (NVS) Membrane Protein Assay for human Peripheral-type Benzodiazepine Receptor (PBR) (AID 2283331);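 note: hits reduce radioligand binding relative to DMSO baseline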
Sequence of human Peripheral-type Benzodiazepine Receptor (PBR), TSPO (gene 706) (P30536 whole entry, looked up): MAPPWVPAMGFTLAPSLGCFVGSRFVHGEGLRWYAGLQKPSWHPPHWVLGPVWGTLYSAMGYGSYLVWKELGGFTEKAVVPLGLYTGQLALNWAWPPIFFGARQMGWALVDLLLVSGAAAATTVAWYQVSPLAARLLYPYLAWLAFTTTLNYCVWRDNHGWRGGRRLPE
In short: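 Using human colon-derived membranes, this one-endpoint binding test reads radioligand loss by scintillation after 1 h. Screening started at 25 uM in duplicate, with positive and negative controls on every plate, and actives moved to dose series.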

[17] = biological target: rat CYP2C12, Cyp2c12 (gene 25011) (UniProt P11510); experiment: NVS_ADME_rCYP2C12: NovaScreen (NVS) CYP450-related Enzyme Activity (ADME) Assay for rat CYP2C12 (AID 2283119)
Sequence of rat CYP2C12, Cyp2c12 (gene 25011) (P11510 whole entry, looked up): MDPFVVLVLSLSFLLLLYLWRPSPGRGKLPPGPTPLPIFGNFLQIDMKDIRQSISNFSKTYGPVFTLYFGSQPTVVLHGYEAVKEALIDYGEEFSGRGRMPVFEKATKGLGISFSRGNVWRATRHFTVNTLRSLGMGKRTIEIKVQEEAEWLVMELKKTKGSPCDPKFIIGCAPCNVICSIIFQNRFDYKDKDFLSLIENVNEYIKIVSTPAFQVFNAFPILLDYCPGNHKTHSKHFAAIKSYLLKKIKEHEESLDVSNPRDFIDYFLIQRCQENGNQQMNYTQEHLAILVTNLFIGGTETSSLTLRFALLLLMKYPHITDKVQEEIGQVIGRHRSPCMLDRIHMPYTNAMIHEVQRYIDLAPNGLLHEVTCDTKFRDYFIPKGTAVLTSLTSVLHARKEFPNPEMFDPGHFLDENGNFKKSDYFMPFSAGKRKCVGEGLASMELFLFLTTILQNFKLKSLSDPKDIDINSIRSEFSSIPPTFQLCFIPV
In short: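 Fluorescent-substrate turnover by recombinant rat CYP2C12, measured at 0.5 h, normalized to acetonitrile vehicle. Chemicals screened first at a single 10 uM concentration in duplicate, with concentration series for actives.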

[18] = biological target: human p21 Activated Kinase 4 (PAK4), PAK4 (gene 10298) (UniProt O96013); experiment: NVS_ENZ_hPAK4: NovaScreen (NVS) Enzymatic Assay for human p21 Activated Kinase 4 (PAK4) (AID 2283189)
Sequence of human p21 Activated Kinase 4 (PAK4), PAK4 (gene 10298) (O96013 whole entry, looked up): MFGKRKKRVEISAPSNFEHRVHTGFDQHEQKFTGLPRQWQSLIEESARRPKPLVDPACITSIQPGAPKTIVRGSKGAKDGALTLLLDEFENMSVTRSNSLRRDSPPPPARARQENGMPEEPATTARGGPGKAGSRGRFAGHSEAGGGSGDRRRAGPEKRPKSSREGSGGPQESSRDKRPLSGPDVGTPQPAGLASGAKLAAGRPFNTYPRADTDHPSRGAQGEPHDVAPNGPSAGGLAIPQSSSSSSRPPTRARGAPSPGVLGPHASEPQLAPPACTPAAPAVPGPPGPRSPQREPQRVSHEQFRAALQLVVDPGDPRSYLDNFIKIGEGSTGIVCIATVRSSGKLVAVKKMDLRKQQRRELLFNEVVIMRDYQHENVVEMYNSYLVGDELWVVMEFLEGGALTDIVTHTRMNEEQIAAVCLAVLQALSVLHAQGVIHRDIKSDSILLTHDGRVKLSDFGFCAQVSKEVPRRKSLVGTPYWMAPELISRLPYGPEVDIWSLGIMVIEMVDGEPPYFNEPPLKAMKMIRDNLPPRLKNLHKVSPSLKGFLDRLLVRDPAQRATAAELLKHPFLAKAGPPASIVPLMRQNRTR
In short: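 Extracted PAK4 enzyme activity read by fluorescence with mobility-shift separation 1 h after chemical addition. Duplicate single-concentration screen at 25 uM, DMSO as negative control.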

[19] = biological target: human Phosphatase and Tensin Homolog (PTEN), PTEN (gene 5728) (UniProt P60484); experiment: NVS_ENZ_hPTEN: NovaScreen (NVS) Enzymatic Assay for human Phosphatase and Tensin Homolog (PTEN) (AID 2283203)
Sequence of human Phosphatase and Tensin Homolog (PTEN), PTEN (gene 5728) (P60484 whole entry, looked up): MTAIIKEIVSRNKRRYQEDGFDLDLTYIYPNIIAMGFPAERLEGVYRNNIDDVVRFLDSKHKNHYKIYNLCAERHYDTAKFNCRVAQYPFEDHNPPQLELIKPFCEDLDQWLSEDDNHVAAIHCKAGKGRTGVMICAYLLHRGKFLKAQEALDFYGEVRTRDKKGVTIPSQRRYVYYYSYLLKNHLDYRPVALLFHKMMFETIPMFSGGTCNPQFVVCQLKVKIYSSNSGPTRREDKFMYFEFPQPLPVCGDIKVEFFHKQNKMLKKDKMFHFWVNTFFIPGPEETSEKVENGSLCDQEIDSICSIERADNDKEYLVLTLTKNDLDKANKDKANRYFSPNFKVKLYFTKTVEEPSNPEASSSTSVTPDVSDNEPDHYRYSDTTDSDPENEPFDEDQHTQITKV
In short: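 Loss of fluorescent product signal after mobility-shift separation reports PTEN activity, recombinant human enzyme, 1 h after compound addition. Single 25 uM duplicate screen, then concentration-response on actives; DMSO baseline.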

[20] = read-out: xenobiotic metabolism (CYP2C9), CYP2C9 (gene 1559); experiment: CLD_CYP2C9_6hr: CellzDirect (CLD) Gene Expression Assay for xenobiotic metabolism (CYP2C9) at 6 hours (AID 2283664)
In short: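 Readout is qNPA chemiluminescence of CYP2C9 mRNA, taken 6 h after dosing of cultured human liver primary cells at several concentrations. Activity is the increase over 0.2% DMSO baseline. Morphology-based cytotoxicity flagged yes/no.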

## O=[N+]([O-])O
[1]
  outcome: inactive
[2]
  outcome: inactive
[3]
  outcome: inactive
[4]
  outcome: inactive
[5]
  outcome: inactive
[6]
  outcome: inactive

## CN(C)N
[7]
  outcome: inactive
[8]
  outcome: inactive
[9]
  outcome: inactive
[10]
  outcome: inactive

## CNC(=O)Oc1cc(C)c(SC)c(C)c1
[11]
  AC50: 8.61 µM (active)
[12]
  AC50: 39.5 µM (active)
[13]
  AC50: 21.2 µM (active)
[14]
  outcome: inactive
[15]
  outcome: inactive
[8]
  AC50: 24 µM (active) and 26.6 µM (active)
[9]
  AC50: 50 µM (active)
  outcome: inactive
[10]
  AC50: 71.1 µM (active)
  outcome: inactive

## Cc1ccc(OP(=O)(Oc2ccc(C)cc2)Oc2ccc(C)cc2)cc1 (tested in a mixture with another compound)
[16]
  AC50: 1.12 µM (active) and 1.76 µM (active)
[12]
  outcome: inactive
[13]
  outcome: inactive
[14]
  outcome: inactive
[15]
  outcome: inactive
[1]
  AC50: 6.45 µM (active)
[2]
  AC50: 3.66 µM (active)
[3]
  AC50: 7.68 µM (active)
[4]
  AC50: 8.25 µM (active)
[5]
  AC50: 6.01 µM (active)
[6]
  outcome: inactive

## CC1(C)[C@H](C(=O)O[C@H](C#N)c2cccc(Oc3ccccc3)c2)[C@@H]1C=C(Br)Br
[16]
  AC50: 10.1 µM (active)
  outcome: inactive
[7]
  AC50: 50 µM (active)
  outcome: inactive
[8]
  outcome: inactive
[1]
  AC50: 1.1 µM (active)
[2]
  AC50: 2.72 µM (active)
[3]
  outcome: inactive
[4]
  AC50: 3.1 µM (active)
[5]
  AC50: 0.866 µM (active)
[6]
  outcome: inactive

## CN(N=O)c1ccccc1
[11]
  outcome: inactive

## c1ccc(Nc2ccc3ccccc3c2)cc1
[11]
  AC50: 4.65 µM (active)
[12]
  outcome: inactive
[13]
  outcome: inactive
[14]
  outcome: inactive
[15]
  outcome: inactive

## CC(C)(c1ccc(O)cc1)c1ccc(O)cc1
[17]
  AC50: 7.75 µM (active) and 4.05 µM (active) and 10 µM (active)
[18]
  outcome: inactive
[19]
  outcome: inactive
[20]
  outcome: inactive

## N#CSCSc1nc2ccccc2s1
[17]
  AC50: 5.12 µM (active)
[19]
  outcome: inactive
[20]
  AC50: 36.1 µM (active)

## CCCCOCCOCCOCc1cc2c(cc1CCC)OCO2
[17]
  outcome: inactive

## CCCCCCCCCCCCCC[P+](CCCC)(CCCC)CCCC
[18]
  AC50: 14.5 µM (active)

## CCCN(CCC)C(=O)SCC
[20]
  outcome: inactive

## CCCCCCCCCCCCc1ccccc1S(=O)(=O)O
[18]
  AC50: 18.1 µM (active)
[19]
  AC50: 13.5 µM (active)

Source: PubChem BioAssay (EPA / NIEHS)
